Potency and affinity values are given separately. Activity calls are given as the source filed them. No cut-off is given here; in the data, nearly all actives have IC50 up to about 0.91 µM.
These molecules were tested against Calcium-dependent protein kinase 4 (Plasmodium falciparum (isolate 3D7)) (UniProt Q8IBS5) (assay: PfCDPK4 kinase inhibitors, biochemical, TCAMS library (AID 1159588)). Settings: recombinant PfCDPK4, Kinase-Glo ATP depletion luminescence.
Calcium-dependent protein kinase 4 (Plasmodium falciparum (isolate 3D7)), sequence (Q8IBS5 whole entry, looked up): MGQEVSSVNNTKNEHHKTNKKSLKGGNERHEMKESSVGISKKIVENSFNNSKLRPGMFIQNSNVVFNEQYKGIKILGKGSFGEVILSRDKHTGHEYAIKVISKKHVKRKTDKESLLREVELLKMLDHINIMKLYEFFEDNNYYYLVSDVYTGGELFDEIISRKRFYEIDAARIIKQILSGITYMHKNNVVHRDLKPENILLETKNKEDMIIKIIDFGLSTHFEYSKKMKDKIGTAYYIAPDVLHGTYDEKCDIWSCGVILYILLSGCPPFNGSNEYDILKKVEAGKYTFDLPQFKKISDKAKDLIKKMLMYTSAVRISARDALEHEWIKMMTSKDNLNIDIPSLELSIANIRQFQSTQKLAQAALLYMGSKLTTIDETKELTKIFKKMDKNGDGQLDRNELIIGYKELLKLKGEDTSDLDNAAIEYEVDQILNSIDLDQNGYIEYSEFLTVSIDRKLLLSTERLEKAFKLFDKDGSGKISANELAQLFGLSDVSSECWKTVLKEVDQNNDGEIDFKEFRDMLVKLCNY

outcome, inactive:
Cn1c(Nc2cc(C(C)(C)C)on2)nc2cc(Nc3ccnc(Nc4cccc(CS(C)(=O)=O)c4)n3)ccc21
CN(C)CCN(C)Cc1ccc(-c2ccc3c(Nc4ccc(Oc5ccccc5)cc4)ccnc3c2)o1
O=C(NCCCN1CCOCC1)c1cccc(Nc2nccc(Nc3ccc(Oc4ccccc4)cc3)n2)c1
COc1ccc(-c2cnc3ccc(NC4CCC(O)CC4)nn23)cn1 (centres undefined)
COCCNCc1cccc(-c2ccc3c(Nc4ccc(Oc5ccccc5)cc4)ccnc3c2)c1
CC(C)(CNC(=O)[C@H]1CCCN1)c1nc(-c2ccc(Cl)c(O)c2)c(-c2ccncc2)[nH]1
CC(C)(CNCc1ccc(Cl)cc1)c1nc(-c2ccc(Cl)c(O)c2)c(-c2ccncc2)[nH]1
Nc1ncc(-c2cn[nH]c2)cc1-c1nc2ncc(Cl)cc2[nH]1
CN1CCN(Cc2cccc(Nc3nccc(Nc4ccc(Oc5ccccc5)cc4)n3)c2)CC1
CC(C)(CNCc1ccc(Cl)c(Cl)c1)c1nc(-c2ccc(Cl)c(O)c2)c(-c2ccncc2)[nH]1
O=C(NCCN1CCCCC1)c1ccc(Nc2nccc(Nc3ccc(Oc4ccccc4)cc3)n2)cc1
COc1cc2nccc(Nc3ccc(Oc4ccccc4)cc3)c2cc1OC
COc1ccc(CNCC(C)(C)c2nc(-c3ccc(Cl)c(O)c3)c(-c3ccncc3)[nH]2)cc1
COCCNCc1ncsc1-c1ccc2c(Nc3cc(O)c(Cl)cc3F)ccnc2c1
Nc1ncc(-c2cn[nH]c2)cc1-c1nc2ccc(F)cc2[nH]1
CC(C)(CNC(=O)C1CCN(Cc2ccoc2)CC1)c1nc(-c2ccc(Cl)c(O)c2)c(-c2ccncc2)[nH]1
Cc1ccc(O)cc1Nc1ccnc2cc(-c3cccc(CNCCS(C)(=O)=O)c3)ccc12
CC(C)(CN)c1nc(-c2ccc(Cl)c(O)c2)c(-c2ccnc(N)n2)[nH]1
CN(C)CCNCc1nc(-c2ccc3c(Nc4ccc(Oc5ccccc5)cc4)ccnc3c2)cs1
CNCC(C)(C)c1nc(-c2ccc(Cl)c(O)c2)c(-c2ccncc2)[nH]1
CC(C)(CNCCOc1ccc(Cl)cc1)c1nc(-c2ccc(Cl)c(O)c2)c(-c2ccnc(N)n2)[nH]1
CS(=O)(=O)Nc1cccc(-c2cnc3[nH]cc(-c4cccc(CN)c4)c3c2)c1
CN1CCN(c2ccc(Nc3ncc(Cl)c(Nc4cccnc4C(N)=O)n3)cc2)CC1
CNC(=O)c1ccccc1Nc1nc(Nc2ccc(C(=O)O)cc2)ncc1Cl
CN1CCC=C(C(=O)NCC(C)(C)c2nc(-c3ccc(Cl)c(O)c3)c(-c3ccncc3)[nH]2)C1
CC(C)(CNC(=O)C1CCN(CCOc2ccc(Cl)cc2)CC1)c1nc(-c2ccc(Cl)c(O)c2)c(-c2ccncc2)[nH]1
Oc1cccc(-c2cnc3ccc(NCc4ccc(F)cc4)nn23)c1
CC(C)(CNC(=O)[C@H]1CCCCN1)c1nc(-c2ccc(Cl)c(O)c2)c(-c2ccncc2)[nH]1
CS(=O)(=O)Cc1ccc(Nc2nccc(-c3c(-c4cccc(NC(=O)c5c(F)cccc5F)c4)nn4ncccc34)n2)cc1
O=c1[nH]ccc2nc(N[C@@H]3CCNC3)nc(Nc3ccc4c(c3)S(=O)(=O)CC4)c12
CS(=O)(=O)CCNCc1cccc(-c2ccc3c(Nc4cc(O)c(Cl)cc4F)ccnc3c2)c1
Cc1cc(F)ccc1-c1nc(Nc2ccncc2)c2ccn(C)c2n1
CN(C)CCN(C)Cc1nc(-c2ccc3c(Nc4ccc(Oc5ccccc5)cc4)ccnc3c2)cs1
COc1ccc(C(=O)NCC(C)(C)c2nc(-c3ccc(Cl)c(O)c3)c(-c3ccncc3)[nH]2)cc1OCCN(C(C)C)C(C)C
Cc1cccc2[nH]c(-c3cc(-c4cn[nH]c4)cnc3N)nc12
c1cncc(Oc2ccc(Nc3ccnc4cc(-c5cccc(CNCCN6CCOCC6)c5)ccc34)cc2)c1
CC(C)(CNCc1ccc(F)c(F)c1)c1nc(-c2ccc(Cl)c(O)c2)c(-c2ccnc(N)n2)[nH]1
CN(C)Cc1ccc(-c2ccc3c(Nc4ccc(Oc5ccccn5)cc4)ccnc3c2)o1
COc1ccc(-c2cnc3[nH]cc(-c4ccncc4)c3c2)cc1OC

From PubChem BioAssay
